Screens (PubChem BioAssay)
GLS inh: qHTS for Inhibitors of Glutaminase (GLS); hit rate 0.21% among 410,000; Potency, µM (top dose mostly 45.5 µM), for the others: top-dose activity change, negative = inhibition, actives largely listed as inhibitors; GLS enzymatic activity, qHTS titration; further: on the % scale 0 is the no-effect control and ±100 the full control effect
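Assay buffer: 45 mM KH2PO4 pH 8.2, 0.02% Tween-20. hKGA acts on L-glutamine (1 mM solution added); product glutamate is reported by an oxidase/peroxidase Amplex Red coupling, with fluorescence taken at baseline and 30 min.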
PKM2 act: qHTS Assay for Activators of Human Muscle isoform 2 Pyruvate Kinase; AID 1631, 2009; hit rate 0.34% among 260,000; Pyruvate kinase PKM (Homo sapiens), P14618; Potency, µM (top dose mostly 57.5 µM), for inactives: top-dose activation, most hits filed as activators; purified PKM2, Kinase-Glo ATP luminescence, activation; response scale: 0% is enzyme alone, no compound; further: on the % scale 0 is the no-effect control and ±100 the full control effect; nearly all actives have a fitted effect of over 55% in size
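ATP formation by purified human PK-M2, quantified via coupled luciferase luminescence after 1 h at room temperature with 0.1 mM ADP and 0.5 mM PEP final.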
GCN5L2 inh: qHTS Assay for Inhibitors of GCN5L2. GCN5L2 HAT assay, ThioGlo1 CoA-SH fluorescence. Potency, µM (top dose mostly 58.9 µM), for the others: at the highest dose activity change, negative = inhibition, most hits filed as inhibitors. hit rate 0.21% among 390,000; further: on the % scale 0 is the no-effect control and ±100 the full control effect
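ThioGlo1-coupled HAT assay: 20nM GCN5L2, 70uM acetyl-CoA, 75uM H3(1-25) peptide, pH 7.5. Fluorescence read at 340/540nm at start and after 20 min at room temperature.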
PLK1 PBD inh: qHTS for Inhibitors of PLK1-PDB (polo-like kinase 1 - polo-box domain): Primary Screen | Serine/threonine-protein kinase PLK1 (Homo sapiens), P53350 | Plk1 PBD binding of FITC phosphopeptide, fluorescence polarization | Potency, µM, for inactives: max response, negative = inhibition, most hits filed as inhibitors | hit rate 2.8% among 360,000 | AID 720504, 2013; further: series mostly up to about 57 µM; on the % scale 0 is the no-effect control and ±100 the full control effect; nearly all actives have a fitted effect of over 65% in size
Target sequence (P53350 whole entry, looked up, the tested form may be a part): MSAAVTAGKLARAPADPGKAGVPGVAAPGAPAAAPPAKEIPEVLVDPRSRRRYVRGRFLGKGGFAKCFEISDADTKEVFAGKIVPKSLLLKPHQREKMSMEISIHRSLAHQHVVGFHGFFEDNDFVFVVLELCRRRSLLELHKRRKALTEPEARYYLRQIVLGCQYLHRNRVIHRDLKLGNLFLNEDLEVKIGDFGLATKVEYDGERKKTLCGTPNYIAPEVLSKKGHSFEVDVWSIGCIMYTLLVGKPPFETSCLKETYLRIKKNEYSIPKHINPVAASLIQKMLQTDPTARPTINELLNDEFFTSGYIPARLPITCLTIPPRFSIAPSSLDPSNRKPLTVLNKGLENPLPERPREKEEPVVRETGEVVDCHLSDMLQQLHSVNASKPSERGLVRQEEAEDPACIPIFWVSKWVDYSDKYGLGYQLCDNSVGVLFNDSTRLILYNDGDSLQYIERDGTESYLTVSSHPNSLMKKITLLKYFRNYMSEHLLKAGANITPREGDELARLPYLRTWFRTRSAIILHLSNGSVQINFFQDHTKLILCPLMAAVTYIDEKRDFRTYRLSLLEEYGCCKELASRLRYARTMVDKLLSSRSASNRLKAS
VDR inhibitor: Inhibitors of the vitamin D receptor (VDR): qHTS | Vitamin D3 receptor (Homo sapiens), P11473 | VDR-SRC2-3 peptide fluorescence polarization, 2 h | Potency, µM, inactives show max response, negative = inhibition, most hits filed as inhibitors | hit rate 0.93% among 400,000 | AID 504847, 2011; further: on the % scale 0 is the no-effect control and ±100 the full control effect
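After 23 nl compound addition and a short centrifugation, plates sat for 2 hours at ambient temperature; polarization of fluorescence then indicated loss of VDR binding to peptide SRC2-3.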
Mito fusion act: qHTS Assay for Small Molecule Inhibitors of Mitochondrial Division or Activators of Mitochondrial Fusion | S. cerevisiae fusion-defective mutant growth rescue, CellTiterGlo 48 h | AID 485298, 2010 | Potency, µM (highest dose often 46.1 µM), inactives show top-dose growth rescue (activation), hits mostly activators | hit rate 0.23% among 320,000; further: % of control where 0% means no effect; nearly all actives have a fitted effect of over 45% in size
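Read-out: ATP-based luminescence (CellTiterGlo, 10 min ambient) reporting growth of fusion-defective ts yeast after 48 hours at 37C on glycerol/ethanol YPEG medium in the presence of compound.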
Numbers without * were called inactive; ? = inconclusive; nt = not tested or not shown; [ ] = dose if it differs, or a comment. Most compounds without a hit are left out; they make up all but 3.4% or so of the library. The call rests on the fitted dose curve; in most records, active means well fitted curve in the direction sought with a large enough effect; inconclusive means small, poorly fitted or top-dose-only effect, or another doubt; inactive means no such curve, though single readings can be large; an effect the other way counts as inactive or inconclusive. Potency means the concentration at half of the fitted maximal effect.

SMILES | GLS inh | PKM2 act | GCN5L2 inh | PLK1 PBD inh | VDR inhibitor | Mito fusion act
CCc1ccc(OCCCn2c(CCNC(=O)C3CCCCC3)nc3ccccc32)cc1 | nt | nt | nt | nt | 2% | nt
NC(=O)c1ccccc1NC(=O)C1CCCO1 (stereo not drawn) | -1% | 4%[11.5 µM] | -1% | -9% | -2% | -1%
COc1ccc(C(=O)N2CCC(n3c(C)nc4cc(F)ccc43)CC2)cc1 | -12% | 11µM* | -9% | -1% | 0% | 3%
CCCn1c(SCC(=O)N2c3ccc(F)cc3CCC2C)nnc1-c1ccccn1 (stereo not drawn) | 7% | -4% | 1% | 30µM* | ? | 7%
CCn1c(SCC(=O)NC(=O)NC(C)(C)C)nc2ccccc21 | -25% | 2% | -6% | 9.5µM* | ? | 3%
CC(C)CN(C(=O)c1ccc(Br)o1)C1CCS(=O)(=O)C1 (stereo not drawn) | 10% | nt | -1% | -4% | -8% | 1%
COc1ccc(-c2cc(C(F)F)n3ncc(C(=O)N4CCc5ccccc54)c3n2)cc1 | ? | -5% | 0% | 6.7µM* | ? | 1%
CCOc1ccc(S(=O)(=O)N(C(=O)c2ccncc2)c2ccc3oc(C)c(C(=O)OC)c3c2)cc1 | 0% | nt | -18% | nt | -16% | nt
Cc1oc2c(c1C(=O)N1CCC(C)CC1)C(=O)c1ccccc1C2=O | 1% | -5% | 1% | -2% | -5% | -5%
COCC(=O)N1CCC2(CCCN(c3ccc(-c4ccccc4)cc3)C2)CC1 | nt | nt | -5% | nt | 50µM* | nt
O=C1CS(=O)(=O)N(Cc2cccc(F)c2)c2ccc(Br)cc21 | 27% | nt | -28% | -9% | 1% | -5%
COc1cc2ccccc2cc1C(=O)NC(=S)Nc1ccc(C(=O)O)cc1 | 26% | 1% | -19% | 30µM* | -1% | -27%
O=C1C(=Cc2cccc(F)c2)Cc2ccccc21 | 4% | nt | nt | -13% | nt | nt
COC(=O)c1ccc(Oc2cc(C)nc(SC)n2)cc1 | ? | 0% | -5% | 12µM* | ? | 5%
COc1cc(/C=C2\C(=N)N3N=CSC3=NC2=O)ccc1OS(=O)(=O)c1ccccc1[N+](=O)[O-] | -18% | 1% | ? | 27µM* | ? | -1%
COc1cccc(C=Nc2cccnc2)c1O | nt | 0% | -5% | nt | nt | 2%
Oc1cccc(/C=N/N=C/c2cccc(O)c2O)c1O | 3.5µM* | -2% | -4% | 3% | -16% | 2%
O=C(c1ccc(N2CCCCCC2)c([N+](=O)[O-])c1)N1CCc2ccccc21 | nt | -2% | 0% | nt | nt | 1%
COc1cccc(Nc2ncc3nc(C)c(=O)n(CCc4ccccc4)c3n2)c1 | nt | nt | -10% | nt | 8% | nt
O=S(=O)(c1ccc2c(c1)OCCO2)N1CCC(n2cnc3cc(F)ccc32)CC1 | -2% | 7.1µM* | 0% | -9% | 2% | 2%
CN(C)c1ccc(C(=O)OCC(=O)NC2CCCCCC2)cc1 | 2% | 20% | -7% | -10% | 4% | 28%
N#CC1=C2SCN(Cc3ccccc3)CN2C(=O)CC1c1cccs1 (stereo not drawn) | 6% | -24% | ? | 24µM* | ? | 10%
COc1ccc(NC(=S)NNC(=O)CNc2ccc(Cl)cc2)cc1 | 16% | -2% | -7% | 27µM* | -16% | -6%
CN(CCNC(=O)c1cc2c(=O)n(C)c3ccccc3c2n1C)Cc1ccccc1 | -1% | 11% | -14% | -5% | -6% | 2%
COc1ccc(C2N=C(Nc3nc4ccccc4o3)NC3=C2C(=O)CC(C)(C)C3)cc1 (stereo not drawn) | nt | nt | nt | nt | -2% | nt
SMILES | GLS inh | PKM2 act | GCN5L2 inh | PLK1 PBD inh | VDR inhibitor | Mito fusion act
Cc1scc(C(=O)N/N=C/c2ccc(OC(C)C)cc2)c1C | 3% | -5% | -1% | -5% | -6% | 0%
Cc1ccc(C(=O)Nc2ccc(N3CCOCC3)nc2N2CCOCC2)cc1 | 1.1µM* | 2% | 3% | 3% | -4% | 4%
NNS(=O)(=O)c1ccc(N2CCCC2=O)c([N+](=O)[O-])c1 | 8% | -1% | -4% | 27µM* | ? | 3%
COc1ccc(Nc2c3c(nc4ccc(NC(=O)/C=C/c5cccc(OC)c5OC)cc24)CCCC3)cc1OC | 2% | nt | -11% | nt | 69% | nt
O=C1CCCC2=C1C(c1ccc(Br)cc1)c1c([nH]c(=S)[nH]c1=O)N2 (stereo not drawn) | 13µM* | 9% | ? | 27µM* | ? | 10%
CC(C)CNC(=O)c1cccc(NC(=O)C(C)Oc2ccccc2)c1 (stereo not drawn) | 8% | 0% | -14% | 27µM* | 3% | 5%
CC(=O)O[C@@H]1C[C@H]2C(C)(C)C(=O)C=C[C@]2(C)[C@H]2CC[C@@]3(C)[C@H](c4ccoc4)OC(=O)[C@H]4O[C@]43[C@@]21C | -2% | 1% | -7% | -12% | -26% | 23%
Cc1ccc(C)c(S(=O)(=O)/N=C2\C=C(NS(=O)(=O)c3ccccc3)C(=O)c3ccccc32)c1 | 17% | nt | -3% | 27µM* | -15% | -17%
c1ccc2c(N3CCNCC3)nc(-c3ccc4c(c3)OCO4)nc2c1 | nt | nt | -4% | nt | 0% | nt
Cc1cc(C)cc(C(=O)N2CC(=O)Nc3ccccc32)c1 | 0% | -4% | -1% | -5% | -9% | 15%
O=C(NCCN1C(=O)S/C(=C\c2cccs2)C1=O)c1ccc(=O)[nH]c1 | nt | 4.5µM* | -3% | nt | nt | -3%
O=C(CSc1nnc(SCc2ccccc2)s1)N/N=C/c1c[nH]c2ccccc12 | 0% | ? | -7% | -13% | 11% | 0%[9.22 µM]
COc1ccccc1Cc1c(-c2ccc(C#N)cc2)nc2c(Cl)cc(C(F)(F)F)cn12 | 2% | nt | nt | 9% | nt | nt
COc1ccccc1NC(=S)NCCc1c[nH]c2ccccc12 | ? | -4% | 4% | 3.4µM* | -17% | -5%
Cc1ccc(C(=O)N2CCc3ccccc32)cc1[N+](=O)[O-] | 16% | 1% | -15% | 30µM* | -10% | 5%
O=C(NCCc1ccc(Cl)cc1)c1cc(-c2ccccn2)nc2ccccc12 | 4% | nt | -5% | 19µM* | -24% | -28%
